According to PubChem BioAssay AID753 (Emory University Molecular Libraries Screening Center, 2007):
Some of the results follow. Results filed as inconclusive are left out. A number with no mark means an inactive call.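 Rule for the calls: active = percent of control activity at or below 60%; inconclusive = HPLC trace unusable from injection failure or solvent front hiding peaks; inactive = the rest, plus ubiquitin peak ratio over a set limit.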

Target: Ubiquitin carboxyl-terminal hydrolase BAP1 (Homo sapiens) (UniProt Q92560)
Sequence (Q92560 whole entry, looked up): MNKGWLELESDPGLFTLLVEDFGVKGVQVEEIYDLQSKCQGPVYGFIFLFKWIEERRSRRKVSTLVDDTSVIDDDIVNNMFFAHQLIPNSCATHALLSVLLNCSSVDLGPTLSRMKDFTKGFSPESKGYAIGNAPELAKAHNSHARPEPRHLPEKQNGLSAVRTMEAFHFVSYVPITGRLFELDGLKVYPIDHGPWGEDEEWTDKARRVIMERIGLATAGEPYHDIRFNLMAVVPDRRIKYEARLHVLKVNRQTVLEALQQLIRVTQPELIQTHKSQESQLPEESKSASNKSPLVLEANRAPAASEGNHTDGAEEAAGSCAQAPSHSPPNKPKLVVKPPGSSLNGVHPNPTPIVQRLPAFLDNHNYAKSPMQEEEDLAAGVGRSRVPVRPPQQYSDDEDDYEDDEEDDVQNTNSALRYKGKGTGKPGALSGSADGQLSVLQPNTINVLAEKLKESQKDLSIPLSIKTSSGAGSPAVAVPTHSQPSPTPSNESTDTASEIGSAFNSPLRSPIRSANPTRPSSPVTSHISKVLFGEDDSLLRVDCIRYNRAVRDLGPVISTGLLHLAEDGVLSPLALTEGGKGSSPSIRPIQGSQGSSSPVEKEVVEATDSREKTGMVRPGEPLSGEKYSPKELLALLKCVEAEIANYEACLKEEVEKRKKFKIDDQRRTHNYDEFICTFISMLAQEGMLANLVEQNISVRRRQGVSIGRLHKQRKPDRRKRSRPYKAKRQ
Assay: BAP1 deubiquitinase inhibitors, hit retest, confirmation, orthogonal assay, biochemical, Ub-ethyl ester substrate, HPLC readout (AID 753)
Settings: purified BAP1, Ub-ethyl ester hydrolysis, at 20 µM, stronger effect = lower value

CCCCCn1c(=O)c(C(=O)NCc2ccccn2)c(O)c2ccccc21
% of control activity: 112%
